# Measurements from PubChem BioAssay (Tox21).
# Records with an inconclusive call do not appear. Entries that show only a call come without a potency. A number with no mark means an inactive call. Active and inactive are the calls of the source. Calls follow the shape of the full dose curve.
# Test: qHTS assay to identify small molecule agonists of H2AX - cell viability counter screen (AID 1224847); also: top concentration of the series differs between compounds; nearly all actives have a fitted effect of over 30% in size
# Details: CHO-K1 viability, CellTiter-Glo luminescence, 3 h; series mostly up to 154 µM
# Description: National Center for Advancing Translational Sciences [NCATS]
# NIH Chemical Genomics Center [NCGC]
# U.S. Environmental Protection Agency [EPA]
# National Institutes of Environmental Health Sciences [NIEHS]
# National Toxicology Program [NTP]
# U.S. Food and Drug Administration [FDA]
# HTRF phospho-H2AX (Ser139) assay (Cisbio Bioassays, US) enables the quantitative detection of the histone variant H2AX when phosphorylated on serine 139. When double-stranded DNA breaks, either by ionizing radiation or endogenous physiological processes, H2AX becomes phosphorylated at Ser139. This phospho-Ser139 serves as a sensitive biomarker for the detection of such breaks, localizing the site of DNA repair. So, HTRF phospho-H2AX Ser139 is a pertinent assay to study genome stability, the cell cycle, DNA repair, and it serves as a biomarker for cancer, and to understand aging. Wild type CHO-K1 cells were used to identify the inducers of Phospho-H2AX Ser 139 from the Tox21 compound collections. Also cytotoxicity of the Tox21 10K compound library against the CHO-K1 cell line was tested by measuring the cell viability using CellTiter-Glo assay (Promega, Madison, WI).
# Tox21 Assay Protocol Summary:
# The CHO-K1 cells suspended in culture medium containing 10% FBS were dispensed at 1000 cells/ 3 ul/well in 1536-well white wall/solid bottom plates (Greiner Bio-One North America, NC) using a Multidrop Combi (Thermo Fisher Scientific Inc., Waltham, MA). After the assay plates were incubated at 37C overnight, 23 nl of compounds at 15 concentrations (from 5-48 columns) or positive control (from 1 to 4 columns) were transferred to the assay plates using a Pintool station (Wako, San Diego, CA) into each well resulting in a final DMSO concentration of 0.76%. After 3hr incubation at 37C, 3 uL/well CellTiter-Glo luminescent cell viability reagent (Promega Corporation, Madison, WI) was added using a Flying Reagent Dispenser (FRD) (Aurora Discovery, CA). After incubation at room temperature for 30 min, the luminescence intensity was read using a ViewLux plate reader (PerkinElmer, Waltham, MA).
SMILES,Potency,"activity change, negative = cytotoxicity"
NC(=O)c1c(Cl)cccc1Cl,inactive,
CN(C)CCn1nnnc1SCC1=C(C(=O)O)N2C(=O)[C@@H](NC(=O)Cc3csc(N)n3)[C@H]2SC1,inactive,
C[N+](C)(C)CC[N+]1(C)Cc2c(Cl)c(Cl)c(Cl)c(Cl)c2C1,inactive,
CC(C=O)Cc1ccc(C(C)C)cc1 (stereo not given),inactive,
NCCN1CCNC1=O,inactive,
OCc1ccccn1,inactive,
C#CC(C)(O)CC(C)C (stereo not given),inactive,
CC(C)COC(=O)c1ccccc1O,inactive,
CCCC(C)CO (stereo not given),inactive,
[O-][N+](=Nc1ccccc1)c1ccccc1,inactive,
CN(C)N=Nc1ccccc1,inactive,
COc1cc(C(=O)N2CCOCC2)cc(OC)c1OC,inactive,
CCCCc1ccc2cccc(S(=O)(=O)O)c2c1,inactive,
CCN(CC)C(=O)c1ccc(O)c(OC)c1,inactive,
NC(=S)Nc1cccc2ccccc12,,1.9% [at 14 µM]
CCCCN(CCO)CCO,inactive,
CO[Si](CCCNCCC[Si](OC)(OC)OC)(OC)OC,inactive,
CCn1c(=O)c2c(nc(/C=C/c3ccc(OC)c(OC)c3)n2C)n(CC)c1=O,inactive,
O=C(O)C1CCC1,inactive,
O=c1[nH]c2ccccc2c(=O)n1CCCl,inactive,

SMILES,Potency,"activity change, negative = cytotoxicity"
CC12CCC(CC1=O)C2(C)C (stereo not given),inactive,
CSc1nc(NC2CC2)nc(NC(C)(C)C)n1,inactive,
CCCCCCOC(=O)CC(CC(=O)OCCCCCC)(OC(=O)CCC)C(=O)OCCCCCC,inactive,
CCCOc1ccccc1-c1nc2n[nH]nc2c(=O)[nH]1,inactive,
Fc1ccccc1-c1ccccc1,inactive,
NC(=O)c1ncn([C@@H]2O[C@H](CO)[C@@H](O)[C@H]2O)c1N,inactive,
C=CC(=O)N1CCOCC1,inactive,
O=C1C(CCS(=O)c2ccccc2)C(=O)N(c2ccccc2)N1c1ccccc1 (stereo not given),inactive,
CC(=O)NC(Cc1ccccc1)C(=O)O (stereo not given),inactive,
CC(=O)OC(C)(C)C,inactive,
C=CCn1c(=O)n([C@@H]2O[C@H](CO)[C@@H](O)[C@H]2O)c2nc(N)[nH]c(=O)c21,inactive,
CCCCCCCCCCC1CO1 (stereo not given),inactive,
C[C@H]1O[C@@H](n2cc(F)c(=O)[nH]c2=O)[C@H](O)[C@@H]1O,inactive,
CC(C)=CCC/C(C)=C/C(=O)O,inactive,
COCc1ccc(COC)cc1,inactive,
CN(C)C(=O)C(CCN1CCC(O)(c2ccc(Cl)cc2)CC1)(c1ccccc1)c1ccccc1,inactive,
CCC(C(=O)NC(N)=O)c1ccccc1 (stereo not given),inactive,
O=C(O)c1ccccc1S,inactive,
Nc1ccc2cc(S(=O)(=O)O)ccc2c1,inactive,
CC(=O)CCc1ccc(O)cc1,inactive,
